We go through 9 compounds from PubChem BioAssay (NCI).

The structures appear in SMILES notation. The panel holds about 83,000 compounds, 20% with a hit somewhere; the sample as a whole holds those more often.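 Cell lines were cultured in 96-well plates, exposed to a single compound concentration, and assessed for percent growth 48 hours later.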 Values without a mark were called inactive. The source made the active and inactive calls. How the source made its calls: active means growth percent below 10; inactive means the rest.

Among the test systems are HCT-15 colon; HT29 colon; SNB-19 CNS; U251 CNS; PC-3 prostate; SK-MEL-5 melanoma; UACC-62 melanoma; LOX IMVI melanoma; SK-MEL-2 melanoma; SN12C renal; UO-31 renal; TK-10 renal; ACHN renal; HL-60(TB) leukemia; CCRF-CEM leukemia; SNB-75 CNS; SK-MEL-28 melanoma; EKVX NSCLC; CAKI-1 renal; A498 renal.
Test in all cases: NCI-60 one-dose screen, 48 h (100 = growth as untreated, 0 = no growth, -100 = all killed)
Settings in all cases: 10 µM unless noted

With `O=[N+]([O-])c1c(Cl)cc(Cl)c([N+](=O)[O-])c1Cl`, the growth in the experiment on HCT-15 colon was 85.9%; in the experiment on HT29 colon, 100%; in the experiment on SNB-19 CNS, 113%; with U251 CNS it was 96.1%; in the experiment with PC-3 prostate it was 83.2%; in the experiment with SK-MEL-5 melanoma, 101%. Also, the growth in the experiment on UACC-62 melanoma is 108%; in the experiment with LOX IMVI melanoma it was 33.6%; in the experiment with SK-MEL-2 melanoma it was 112%; in the experiment on SN12C renal, 108%; with UO-31 renal, 151%; in the experiment with TK-10 renal it was 112%. Moreover, the growth was 103% in the experiment with ACHN renal, 85.2% in the experiment with HL-60(TB) leukemia and 53.5% in the experiment with CCRF-CEM leukemia.
As for `CC[C@H](C)[C@H](NC(=O)[C@H]1CCCCN1C)C(=O)N(C)[C@H](C(=O)NC12CC(C(=O)N[C@@H](Cc3ccccc3)C[C@H](C)C(=O)OC)(C1)C2)C(C)C`, the growth in the experiment with HT29 colon is 87.3%; in the experiment on SNB-75 CNS, 92.7%; in the experiment on SNB-19 CNS, 100%; in the experiment with U251 CNS, 96.7%; in the experiment with PC-3 prostate, 100%; in the experiment on SK-MEL-5 melanoma it was 101%. For the same compound, the growth in the experiment on UACC-62 melanoma was 102%; in the experiment on LOX IMVI melanoma, 92.1%; in the experiment on SK-MEL-28 melanoma, 110%; in the experiment with SK-MEL-2 melanoma, 89.3%; in the experiment on EKVX NSCLC, 102%; in the experiment with SN12C renal, 99%. Besides, the growth with UO-31 renal is 95.1%; in the experiment on TK-10 renal, 98.4%; in the experiment on ACHN renal, 106%; with CAKI-1 renal it was 95.9%; in the experiment with A498 renal it was 112%; in the experiment with CCRF-CEM leukemia, 103%.
In the case of `O=S(OO)c1cc(Cl)c(O)c(Cl)c1` (configuration not stated), the growth was 99.2% in the experiment on HCT-15 colon; 113% in the experiment with HT29 colon; 94% with U251 CNS; 94.7% in the experiment on PC-3 prostate; 104% in the experiment on SK-MEL-5 melanoma; 101% with UACC-62 melanoma. In addition, the growth is 96.4% in the experiment on LOX IMVI melanoma; 98.9% in the experiment with SK-MEL-28 melanoma; 110% in the experiment on SK-MEL-2 melanoma; 101% in the experiment on SN12C renal; 84.2% in the experiment on UO-31 renal; 100% in the experiment with TK-10 renal. Further, the growth is 100% in the experiment with ACHN renal; 91.3% in the experiment on CAKI-1 renal; 82.5% in the experiment on A498 renal; 103% in the experiment with HL-60(TB) leukemia; 91% in the experiment with CCRF-CEM leukemia.
In the case of `N#CCN(CC#N)[N+](=O)[O-]`, the growth in the experiment on HT29 colon was 103%; in the experiment with SNB-75 CNS it was 89.8%; in the experiment on SNB-19 CNS, 99.1%; in the experiment with U251 CNS, 104%; in the experiment on PC-3 prostate it was 95.4%; with SK-MEL-5 melanoma, 103%. For the same compound, the growth in the experiment with UACC-62 melanoma is 98.2%; in the experiment on LOX IMVI melanoma it was 109%; in the experiment on SK-MEL-28 melanoma, 106%; in the experiment with SK-MEL-2 melanoma it was 105%; in the experiment on EKVX NSCLC it was 104%; in the experiment with SN12C renal it was 94%. Moreover, the growth in the experiment on UO-31 renal is 101%; in the experiment with TK-10 renal it was 100%; with ACHN renal, 110%; in the experiment with CAKI-1 renal, 95.2%; in the experiment with HL-60(TB) leukemia, 115%; in the experiment with CCRF-CEM leukemia, 85.2%.
Regarding `CC[C@H](C)[C@H](NC(=O)c1ncccn1)C(=O)N(C)[C@H](C[C@@H](OC(C)=O)c1nc(C(=O)N[C@@H](Cc2ccccc2)C[C@H](C)C(=O)OC)cs1)C(C)C`, the growth in the experiment on HCT-15 colon is 10.3%; with HT29 colon it was -2.02% (active); in the experiment on SNB-19 CNS, 44.1%; in the experiment with U251 CNS, 16.7%; with PC-3 prostate, 27.7%; in the experiment with SK-MEL-5 melanoma, 21.5%. In addition, the growth in the experiment with UACC-62 melanoma was 46.9%; in the experiment on LOX IMVI melanoma, 21.4%; in the experiment with SK-MEL-2 melanoma, 43.9%; with EKVX NSCLC, 58.5%; in the experiment on SN12C renal, 45.7%; in the experiment with UO-31 renal, 50.5%. In addition, the growth in the experiment on TK-10 renal was 41%; in the experiment with ACHN renal it was 50.8%; in the experiment on CAKI-1 renal it was 61%; in the experiment with A498 renal, 28.1%; in the experiment on HL-60(TB) leukemia it was -42.8% (active); in the experiment with CCRF-CEM leukemia, 10.4%.
With `C/C=C(/C)C(=O)O[C@H]1CC[C@@]2(C)[C@@H]3CC[C@H]4[C@]5(O)C[C@H](O)[C@@]6(O)[C@@H](CN7C[C@@H](C)CC[C@H]7[C@@]6(C)O)[C@]5(O)C[C@@]42O[C@@]13O`, the growth with HCT-15 colon was 98.4%; with HT29 colon, 92.4%; in the experiment on SNB-19 CNS it was 112%; in the experiment on U251 CNS it was 103%; with SK-MEL-5 melanoma it was 102%; with UACC-62 melanoma it was 127%. For the same compound, the growth with LOX IMVI melanoma was 104%; in the experiment with SK-MEL-2 melanoma it was 0.648% (active); with EKVX NSCLC, 107%; in the experiment on SN12C renal it was 115%; with UO-31 renal, 81%; with TK-10 renal it was 125%. Also, the growth in the experiment with ACHN renal was 113%; in the experiment with CAKI-1 renal, 103%; with A498 renal, 127%; in the experiment on HL-60(TB) leukemia, 128%; in the experiment with CCRF-CEM leukemia, 106%.
`CCCn1cc2c3c(cccc31)[C@H]1C[C@@H](C)CN(C)[C@@H]1C2`: the growth in the experiment on HT29 colon was 45%; in the experiment on SNB-75 CNS it was 58.2%; in the experiment on SNB-19 CNS, 91.2%; with U251 CNS, 86.7%; with PC-3 prostate, 72.3%; in the experiment on SK-MEL-5 melanoma it was 113%. Moreover, the growth is 93.2% with UACC-62 melanoma; 88.5% in the experiment with LOX IMVI melanoma; 97.7% with SK-MEL-28 melanoma; 134% with SK-MEL-2 melanoma; 94.9% with EKVX NSCLC; 81.6% with SN12C renal. In addition, the growth in the experiment with UO-31 renal is 36.1%; in the experiment on TK-10 renal it was 96.8%; in the experiment with ACHN renal it was 94.6%; with CAKI-1 renal, 83.8%; in the experiment on A498 renal it was 71.3%; with CCRF-CEM leukemia, 86.9%.
Regarding `O=Cc1cn(Cc2ccccc2)c2ccccc12`, the growth in the experiment on HCT-15 colon is 106%; in the experiment with HT29 colon, 92%; in the experiment with U251 CNS it was 68.5%; with PC-3 prostate, 95%; in the experiment with SK-MEL-5 melanoma it was 85.5%; with UACC-62 melanoma, 32.6%. The growth in the experiment with LOX IMVI melanoma is 79.4%; in the experiment with SK-MEL-28 melanoma, 216%; in the experiment on SK-MEL-2 melanoma, 27.1%; with EKVX NSCLC, 120%; in the experiment on SN12C renal, 98.1%; in the experiment with UO-31 renal, 55.6%. Further, the growth was 25.1% in the experiment on TK-10 renal; 91.3% in the experiment on ACHN renal; 21.9% in the experiment with CAKI-1 renal; -92.7% (active) with A498 renal; 105% in the experiment on HL-60(TB) leukemia; 104% in the experiment on CCRF-CEM leukemia.
For `Oc1cc(Cl)ccc1Oc1ccc(Cl)cc1Cl`, the growth in the experiment on HCT-15 colon was 14.4%; with HT29 colon, 87.4%; with SNB-19 CNS it was 23.7%; in the experiment on U251 CNS it was 8.21% (active); in the experiment on PC-3 prostate, 39%; with SK-MEL-5 melanoma, -32% (active). For the same compound, the growth in the experiment with UACC-62 melanoma is 24.4%; with LOX IMVI melanoma, 11.5%; with SK-MEL-28 melanoma, 46.8%; in the experiment on SK-MEL-2 melanoma, 16.6%; in the experiment on EKVX NSCLC it was 42.7%; with SN12C renal it was 10.9%. Further, the growth was 102% in the experiment on TK-10 renal; 7.4% (active) with ACHN renal; 90.5% in the experiment with CAKI-1 renal; 103% with A498 renal; -24.9% (active) with HL-60(TB) leukemia; 24.8% in the experiment on CCRF-CEM leukemia.
